Experimental data taken from PubChem BioAssay AID916 (National Center for Advancing Translational Sciences (NCATS), 2007).
Results filed as inconclusive are left out. Active and inactive are the calls of the source. Calls follow the shape of the dose curve; as a rule, active = well fitted activation curve with a large enough effect in the signal ratio, with a control signal flat (not every such curve was filed as active); inconclusive = small, poorly fitted or top-dose-only effect, or a change in a side signal; inactive = flat fitted curve, though single readings scatter; the % refers to the signal ratio.

Test: Confirmation Concentration-Response Assay for Cell signaling CRE-BLA (Fsk stim)
Conditions: CHO CRE-bla reporter (cAMP response element driving beta-lactamase), NKH477 EC10 stim, FRET ratio; series mostly up to 38.3 µM
Source text: NIH Molecular Libraries Screening Centers Network [MLSCN] NIH Chemical Genomics Center [NCGC] MLSCN Grant: 1X01MH079867-01 Assay Provider: Marshall W. Nirenberg, U.S. National Heart, Lung and Blood Institute CRE beta-lactamase Assay Overview Memories persist for different lengths of time, from seconds or minutes to a lifetime. There are two kinds of memory: short-term memory (STM) and long-term memory (LTM). STM lasts for minutes to hours, which maybe mediated by modifications of molecules involved in synaptic functions. LTM lasts for days or longer, and may be due to the formation of new synapses or restructuring of existing synapses. LTM, but not STM, requires gene transcription and synthesis of proteins. CREB (cyclic-AMP Responsive Element Binding Protein) is one of the candidates plays an important role for enhancement of some types of LTM. CREB, a family of transcription factors, regulates the transcription of genes containing cAMP Responsive Elements (CRE). CRE is a nucleotide sequence often found in the promoter regions of genes that are binding sites for CREB. Using a beta-lactamase reporter-gene under control of cAMP responsive element, a cell-based assay [CellSensor(TM) CRE-bla CHO developed by Invitrogen Corp.] was used to measure forskolin-induced signaling. The selected compounds were measured for their ability to modulate positively the action of EC10 NKH 477, a water soluble forskolin, on reporter gene activity. Compounds were screened in a titration series in 1536-well format. Positive modulators were identified based on the AC50 values derived from the screening data.
NCGC Assay Protocol Summary 2000 cells/5uL in Opti-MEM medium containing 0.5% dialyzed FBS, 0.1 mM NEAA, 1 mM sodium pyruvate and 10 mM HEPES was dispensed into 1536-well plates and cells were cultured at 37 degrees Celsius overnight. Next day 23 nL of compounds or DMSO were delivered to each well using a pin tool, and 1uL of EC10 level of NKH 477, or EC100 level of IBMX, a PDE inhibitor, in the present of NKH 477, or assay medium was added. And then the plates were incubated at 37 degrees Celsius for 3 hours. 1 uL of CCF4-dye mixture was added to each well. After incubated at room temperature for 2 hours the plates were measured on an EnVision plate reader at Excitation 405nm, Emission1=460nm and Emission 2=530nm. The %Activity was determined from the ratio of 460nm/530nm. Keywords: NIH Roadmap, MLSCN, MLSMR, qHTS, NCGC, CRE, beta-lactamase reporter-gene assay.

Potency, active:
CC1(C)Cc2c(sc3nc(SCC#N)n(C4CCCCC4)c(=O)c23)CO1 20 µM
CCCN(CCC)c1nc2ccccc2n2c(C)nnc12 12.6 µM
CC[C@]1(O)C[C@@H]2CN(CCc3c([nH]c4ccccc34)[C@](C(=O)OC)(c3cc4c(cc3OC)N(C=O)[C@H]3[C@@](O)(C(=O)OC)[C@H](C(=O)OC)[C@@]5(CC)C=CCN6CC[C@]43[C@H]65)C2)C1 0.501 µM
COc1cc(-c2cc(=O)c3ccccc3o2)ccc1O 15.8 µM
COc1ccc(CCNC(=O)CSc2nc(C)nc3c2oc2ccccc23)cc1OC 12.6 µM
